{"source": "the supplement of paper PMC9446081", "note": "Out of some 39,000 compounds screened, about 220 (0.56%) showed activity. This excerpt belongs to a sample that is enriched for actives.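 Note: Wild-type cells incubated without shaking, value is the mean of two biological replicates.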", "data": [{"tested_on": "Escherichia coli K-12 BW25113", "test": "relative growth (OD600 normalised to plate interquartile mean) (fraction); higher = less growth inhibition, active = 0.2 or less", "details": "50 µM; LB; incubation time: overnight (16-24 h)", "values": [{"compound": "COc1ccc([Si](C)(C)[C@@H]2[C@@H](CC(=O)N3CCC[C@H]3CO)O[C@]3(C(=O)N(Cc4cccc(N5CCCCC5=O)c4)c4ccccc43)[C@H]2C)cc1", "relative growth": "1.02 (inactive)"}, {"compound": "CC[C@H]1OC(=O)[C@H](C)[C@@H](O[C@H]2C[C@@](C)(OC)[C@@H](O)[C@H](C)O2)[C@@H](C)[C@@H](O[C@H]2O[C@H](C)C[C@H](N(C)C)[C@H]2O)[C@](C)(O)C[C@@H](C)C(=O)[C@H](C)[C@@H](O)[C@]1(C)O", "relative growth": "0.375 (inactive)"}, {"compound": "C[C@@H]1CCCCO[C@@H](CN(C)C(=O)Nc2ccc3c(c2)OCO3)[C@H](C)CN([C@H](C)CO)C(=O)c2cc(NS(=O)(=O)c3ccc(F)cc3)ccc2O1", "relative growth": "1.01 (inactive)"}, {"compound": "O=C1OC(CN2CCOCC2)CN1N=Cc1ccc([N+](=O)[O-])o1", "note": "(stereo unspecified)", "relative growth": "0.575 (inactive)"}, {"compound": "C[C@@H]1CN([C@H](C)CO)S(=O)(=O)c2ccc(Br)cc2O[C@@H]1CN(C)C(=O)NC1CCCC1", "relative growth": "0.989 (inactive)"}, {"compound": "CCCCCCCCCCCCCCCC[N+](C)(C)C", "relative growth": "0.0755 (active)"}, {"compound": "C[C@@H]1CN([C@@H](C)CO)C(=O)c2cccc(NC(=O)c3ccc(-c4nccs4)cc3)c2O[C@H]1CN(C)C(=O)Nc1cccc2ccccc12", "relative growth": "0.886 (inactive)"}, {"compound": "C[C@@H]1CCCCO[C@H](CN(C)C(=O)c2ccccc2)[C@@H](C)CN([C@@H](C)CO)C(=O)c2cc(NS(=O)(=O)c3ccccc3)ccc2O1", "relative growth": "0.956 (inactive)"}, {"compound": "COc1ccc(NC(=O)Nc2ccc3c(c2)C(=O)N([C@@H](C)CO)C[C@H](C)[C@H](CN(C)C(=O)Nc2ccc(OC)cc2)OCCCC[C@H](C)O3)cc1", "relative growth": "0.996 (inactive)"}, {"compound": "C[C@@H]1CCCCO[C@@H](CN(C)C(=O)Nc2ccc3c(c2)OCO3)[C@@H](C)CN([C@H](C)CO)C(=O)c2cc(NC(=O)Nc3ccc4c(c3)OCO4)ccc2O1", "relative growth": "1.02 (inactive)"}, {"compound": "C[C@H](CO)N1C[C@H](C)[C@H](CN(C)C(=O)c2ccncc2)OCCCC[C@H](C)Oc2ccc(NS(C)(=O)=O)cc2C1=O", "relative growth": "1.02 (inactive)"}, {"compound": "Cc1cc(=S)oc2ccccc12", "relative growth": "0.943 (inactive)"}, {"compound": "C[C@H](CO)N1C[C@H](C)[C@H](CN(C)Cc2ccccc2)Oc2c(NC(=O)Nc3cccc4ccccc34)cccc2C1=O", "relative growth": "1 (inactive)"}, {"compound": "CC(=O)OCC1=C(C(=O)[O-])N2C(=O)C(NC(=O)CSc3ccncc3)C2SC1.[Na+]", "note": "(stereo unspecified)", "relative growth": "0.797 (inactive)"}, {"compound": "Cc1noc(C)c1NC(=O)Nc1cccc2c1O[C@H](CN(C)Cc1ccc(Oc3ccccc3)cc1)[C@H](C)CN([C@H](C)CO)C2=O", "relative growth": "0.982 (inactive)"}, {"compound": "CC(O)C1C(=O)N2C(C(=O)O)=C(SC3CNC(C(=O)N(C)C)C3)C(C)C12", "note": "(stereo unspecified)", "relative growth": "0.0517 (active)"}, {"compound": "CCOC(=O)CCC(=O)OC1C(OC2C(C)C(OC3CC(C)(OC)C(O)C(C)O3)C(C)C(=O)OC(CC)C(C)(O)C(O)C(C)C(=O)C(C)CC2(C)O)OC(C)CC1N(C)C", "note": "(stereo unspecified)", "relative growth": "0.709 (inactive)"}, {"compound": "COc1ccc(S(=O)(=O)N(C)C[C@H]2Oc3c(NS(=O)(=O)c4c(C)noc4C)cccc3C(=O)N([C@H](C)CO)C[C@H]2C)cc1", "relative growth": "0.997 (inactive)"}, {"compound": "C[C@@H]1CN([C@H](C)CO)C(=O)c2cccc(NC(=O)C3CCOCC3)c2O[C@H]1CN(C)Cc1ccc(-c2ccccc2)cc1", "relative growth": "1 (inactive)"}, {"compound": "CC[C@@H]1OC(=O)[C@H](C)[C@@H](O[C@H]2C[C@@](C)(OC)[C@@H](O)[C@H](C)O2)[C@H](C)[C@@H](O[C@@H]2O[C@H](C)C[C@H](N(C)C)[C@H]2O)[C@](C)(O)C[C@@H](C)/C(=N\\OCOCCOC)[C@H](C)[C@@H](O)[C@]1(C)O", "relative growth": "0.165 (active)"}, {"compound": "Clc1ccc2sc(Sc3ccccc3)nc2c1", "relative growth": "0.985 (inactive)"}, {"compound": "C[C@@H]1CN([C@H](C)CO)C(=O)c2cc(NC(=O)Nc3ccc(F)cc3)ccc2O[C@@H](C)CCCCO[C@H]1CN(C)C(=O)C1CCCCC1", "relative growth": "1.01 (inactive)"}, {"compound": "C[C@H]1CN([C@@H](C)CO)C(=O)c2cc(NC(=O)Cc3ccccc3)ccc2O[C@@H]1CN(C)S(=O)(=O)c1cccs1", "relative growth": "0.993 (inactive)"}, {"compound": "COc1ccc(S(=O)(=O)N(C)C[C@@H]2OCCCC[C@@H](C)Oc3ccc(NC(=O)Nc4cccc5ccccc45)cc3C(=O)N([C@H](C)CO)C[C@@H]2C)cc1", "relative growth": "1.03 (inactive)"}, {"compound": "COc1ccccc1-c1ccc2c(c1)O[C@H](CN(C)C(=O)c1ccncc1)[C@@H](C)CN([C@H](C)CO)S2(=O)=O", "relative growth": "1.01 (inactive)"}, {"compound": "C[C@H]1CN([C@@H](C)CO)C(=O)c2cc(NC(=O)Nc3ccc(F)cc3)ccc2O[C@H]1CN(C)S(C)(=O)=O", "relative growth": "1.02 (inactive)"}, {"compound": "CO[C@@]1(NC(=O)CSC[C@@H](N)C(=O)O)C(=O)N2C(C(=O)O)=C(CSc3nnnn3C)CS[C@@H]21", "relative growth": "1 (inactive)"}, {"compound": "CC(C)(O/N=C(\\C(=O)N[C@@H]1C(=O)N2C(C(=O)O)=C(C[n+]3ccccc3)CS[C@H]12)c1csc(N)n1)C(=O)O", "relative growth": "0.0433 (active)"}, {"compound": "CC(Cc1cccc(C(F)(F)F)c1)NCCOC(=O)c1ccccc1.Cl", "note": "(stereo unspecified)", "relative growth": "0.815 (inactive)"}, {"compound": "OC[C@@H](O)[C@H]1O[C@H](c2ccccc2)OC[C@@H]1O", "relative growth": "1.05 (inactive)"}, {"compound": "CO/N=C(\\C(=O)N[C@@H]1C(=O)N2C(C(=O)O)=C(C[n+]3ccn4ncccc43)CS[C@H]12)c1nsc(N)n1", "relative growth": "0.0425 (active)"}, {"compound": "COc1ccc(S(=O)(=O)N(C)C[C@H]2Oc3cc(C#CC4CCCC4)ccc3S(=O)(=O)N([C@@H](C)CO)C[C@H]2C)cc1", "relative growth": "1.04 (inactive)"}, {"compound": "Cc1noc(C)c1NC(=O)Nc1ccc2c(c1)C(=O)N([C@@H](C)CO)C[C@H](C)[C@@H](CN(C)S(=O)(=O)c1ccccc1)O2", "relative growth": "0.987 (inactive)"}, {"compound": "C[C@@H]1CCCCO[C@H](CN(C)C(=O)Nc2ccc(C(F)(F)F)cc2)[C@@H](C)CN([C@@H](C)CO)C(=O)c2cc(NC(=O)c3ccncc3)ccc2O1", "relative growth": "0.979 (inactive)"}, {"compound": "Cc1cn(C2CC(N=[N+]=[N-])C(CO)O2)c(=O)[nH]c1=O", "note": "(stereo unspecified)", "relative growth": "0.0449 (active)"}, {"compound": "COC(=O)NN=Cc1c[n+]([O-])c2ccccc2[n+]1[O-]", "relative growth": "0.574 (inactive)"}, {"compound": "COc1ccc(NC(=O)N(C)C[C@@H]2Oc3c(NC(=O)CCCCCC(=O)Nc4ccccc4N)cccc3C(=O)N([C@H](C)CO)C[C@H]2C)cc1", "relative growth": "1.01 (inactive)"}, {"compound": "C[C@@H]1CCCCO[C@H](CN(C)C)[C@H](C)CN([C@@H](C)CO)C(=O)c2cc(NS(=O)(=O)c3cn(C)cn3)ccc2O1", "relative growth": "0.994 (inactive)"}, {"compound": "COc1cccnc1N", "relative growth": "0.99 (inactive)"}, {"compound": "COc1ccc(S(=O)(=O)Nc2ccc3c(c2)C(=O)N([C@@H](C)CO)C[C@@H](C)[C@@H](CN(C)S(=O)(=O)c2cn(C)cn2)O3)cc1", "relative growth": "0.994 (inactive)"}, {"compound": "COC(=O)C1=C[C@@H](O)[C@@H](O)[C@H](O[C@@H]2O[C@H](COC(=O)/C=C/c3ccccc3)[C@@H](O)[C@H](O)[C@H]2O)C1", "relative growth": "0.984 (inactive)"}, {"compound": "NC(=O)[C@@H]1CC[C@@H]2CN1C(=O)N2OS(=O)(=O)O", "relative growth": "0.19 (active)"}, {"compound": "O=C(C[C@@H]1C[C@H]2c3cc(NC(=O)Nc4ccc(C(F)(F)F)cc4)ccc3O[C@H]2[C@H](CO)O1)NCc1ccc(Cl)cc1", "relative growth": "0.984 (inactive)"}, {"compound": "Oc1c(I)cc(Cl)c2cccnc12", "relative growth": "0.463 (inactive)"}, {"compound": "CC(=O)OCC1=C[C@@H]2OC(=O)C3=CO[C@@H](O[C@H]4O[C@H](CO)[C@@H](O)[C@H](O)[C@H]4O)[C@H]1[C@@H]32", "relative growth": "1.01 (inactive)"}, {"compound": "CN(C)c1ccc(O)c2c1C[C@H]1C[C@H]3[C@H](N(C)C)C(=O)[C@@H](C(N)=O)C(=O)[C@@]3(O)C(=O)[C@H]1C2=O", "relative growth": "0.0587 (active)"}, {"compound": "Cc1noc(C)c1S(=O)(=O)Nc1ccc2c(c1)CC(=O)N([C@@H](C)CO)C[C@@H](C)[C@H](CN(C)S(C)(=O)=O)O2", "relative growth": "0.975 (inactive)"}, {"compound": "Nc1nc(=O)c2nc(Br)n([C@@H]3O[C@@H]4COP(=O)(O)O[C@H]4[C@H]3O)c2[nH]1", "relative growth": "1.03 (inactive)"}, {"compound": "CC1=C(C(=O)O)N2C(=O)[C@@H](NC(=O)[C@@H](N)c3ccccc3)[C@H]2SC1", "relative growth": "0.998 (inactive)"}, {"compound": "CCC(=O)OC1C(OC2C(C)C(OC3CC(C)(OC)C(O)C(C)O3)C(C)C(=O)OC(CC)C(C)(O)C(O)C(C)C(=O)C(C)CC2(C)O)OC(C)CC1N(C)C.CCCCCCCCCCCCOS(=O)(=O)O", "note": "(stereo unspecified)", "relative growth": "0.953 (inactive)"}, {"compound": "Cc1ccc(S(=O)(=O)Nc2ccc3c(c2)C(=O)N([C@H](C)CO)C[C@H](C)[C@@H](CN(C)C(=O)C2CCCCC2)OCCCC[C@H](C)O3)cc1", "relative growth": "0.998 (inactive)"}, {"compound": "C[C@H](CO)N1C[C@H](C)[C@H](CN(C)C(=O)Nc2ccc3c(c2)OCO3)OCCCC[C@H](C)Oc2ccc(NC(=O)Cc3ccccc3)cc2C1=O", "relative growth": "0.991 (inactive)"}, {"compound": "OC[C@@H](O)[C@@H](O)[C@@H](O)[C@@H](O)[C@@H](O)CO", "relative growth": "1 (inactive)"}, {"compound": "C[C@@H]1CN([C@H](C)CO)S(=O)(=O)c2ccc(-c3cccc(C#N)c3)cc2O[C@@H]1CN(C)C(=O)c1ccncc1", "relative growth": "1 (inactive)"}, {"compound": "COc1ccc(C(=O)Nc2ccc3c(c2)C(=O)N(C)[C@@H]2CC[C@@H](CC(=O)NCC4CC4)O[C@H]2CO3)cc1", "relative growth": "0.96 (inactive)"}, {"compound": "CCCCCCCCCCCCCCCC[N+](C)(C)Cc1ccccc1.[Cl-]", "relative growth": "0.0933 (active)"}, {"compound": "NC1(C(=O)O)CC1", "relative growth": "0.988 (inactive)"}, {"compound": "CC(=O)On1cc(F)c(=O)[nH]c1=O", "relative growth": "0.0691 (active)"}, {"compound": "Cc1cn([C@H]2C[C@@H](NC(=O)C(C)(C)C)[C@@H](CO)O2)c(=O)[nH]c1=O", "relative growth": "1.02 (inactive)"}, {"compound": "C[C@@H]1CN([C@H](C)CO)C(=O)c2cc(NC(=O)Nc3ccc(F)cc3)ccc2O[C@@H]1CN(C)S(=O)(=O)c1cn(C)cn1", "relative growth": "1.01 (inactive)"}, {"compound": "C[C@@H]1CN([C@H](C)CO)C(=O)c2cc(NS(=O)(=O)c3ccccc3)ccc2O[C@@H]1CN(C)CC1CC1", "relative growth": "1 (inactive)"}, {"compound": "COc1cc(O)cc(OC)c1OC", "relative growth": "1.1 (inactive)"}, {"compound": "NC[C@H]1CCN(c2ccc(Oc3ccccc3)cc2)C1", "relative growth": "0.669 (inactive)"}, {"compound": "COC1(NC(=O)CSCC#N)C(=O)N2C(C(=O)[O-])=C(CSc3nnnn3C)CSC21.[Na+]", "note": "(stereo unspecified)", "relative growth": "0.0458 (active)"}, {"compound": "C[C@@H]1CCCCO[C@H](CN(C)Cc2ccc3c(c2)OCO3)[C@H](C)CN([C@@H](C)CO)C(=O)c2cc(NC(=O)NC3CCCCC3)ccc2O1", "relative growth": "1.01 (inactive)"}, {"compound": "O=C(C[C@@H]1CC[C@H]2[C@@H](COC[C@H](O)CN2C(=O)c2ccccc2F)O1)N1CCN(c2ccccc2)CC1", "relative growth": "0.976 (inactive)"}]}]}
